Inconclusive results are not listed. Calls of active or inactive are those of the source. Unless noted, calls follow the shape of the dose curve; as a rule, active = well fitted curve in the direction sought with a large enough effect in the repeat runs; inconclusive = weak or mixed curves; inactive = no such curve, though single readings can be large; an effect the other way counts as inactive or inconclusive.

For test [1], the target named is Aryl hydrocarbon receptor (Homo sapiens) (UniProt P35869). Kind of test: qHTS assay to identify small molecule that activate the aryl hydrocarbon receptor (AhR) signaling pathway (AID 743085). Also: nearly all actives have a fitted effect of over 15% in size. Also: potency is read from the fitted curve at half-maximal effect.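 As to activation: HG2L7.5c1 human HepG2 liver cells with stably integrated DRE-driven firefly reporter; series mostly up to about 70 µM.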 An outline of the steps:
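Reporter assay in engineered HepG2 line HG2L7.5c1, whose plasmid carries twenty dioxin responsive elements upstream of firefly luciferase. Treatment lasted 24 h at 37C; ONE-Glo luminescence gauged induction.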
(In general: Quantitative high-throughput screening tests each substance at several concentrations.)

Test [2] can be described thus: qHTS assay to identify small molecule that activate the aryl hydrocarbon receptor (AhR) signaling pathway - cell viability counter screen (AID 743086).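 Also: HepG2 liver cells carrying the AhR DRE luciferase reporter; series mostly up to about 70 µM; nearly all actives have a fitted effect of over 45% in size.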 An outline of the steps: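 HepG2-AhR-luc (HG2L7.5c1) cells, 4000/well, treated 24 h at 37 C with compound; viability measured as CellTiter-Fluor fluorescence after 30 min in the same wells as the luciferase read.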

Test [3] concerns the target Peroxisome proliferator-activated receptor gamma (Homo sapiens) (UniProt P37231). Kind of test: qHTS assay to identify small molecule agonists of the peroxisome proliferator-activated receptor gamma (PPARg) signaling pathway (AID 743094; active = well fitted activation curve with a large enough effect in the signal ratio in the repeat runs, not every such curve was filed as active; the % refers to the signal ratio). The method in brief:
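Reporter activation was scored by fluorescence of cleaved LiveBLAzer B/G substrate (1 h, room temperature) in PPARg-bla HEK293H cells previously treated 17 h at 37C with DMSO-dissolved compounds.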

The target is the same in test [4]. Kind of test: qHTS assay to identify small molecule antagonists of the peroxisome proliferator-activated receptor gamma (PPARg) signaling pathway (AID 743191; calls by dose curve; also: series mostly up to about 63 µM; nearly all actives have a fitted effect of over 30% in size). An outline of the steps: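 GeneBLAzer PPARg UAS-bla HEK293H cells, 5 h post-plating, exposed to compounds 17 h at 37C. LiveBLAzer B/G FRET substrate added for 1 h at room temperature; beta-lactamase reporter read by fluorescence intensity.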

Test [5] is described as follows: qHTS assay to identify small molecule antagonists of the peroxisome proliferator-activated receptor gamma (PPARg) signaling pathway - cell viability counter screen (AID 743194). Also: nearly all actives have a fitted effect of over 55% in size. The method in brief:
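Cytotoxicity counter screen in PPARg-bla HEK293H cells, same wells as reporter assay. Compounds plus 50 nM rosiglitazone (final) for 17 h at 37 C, then viability read by CellTiter-Glo luminescence.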

Test [6] is described as follows: qHTS assay for small molecule agonists of the antioxidant response element (ARE) signaling pathway (AID 743202; active = well fitted activation curve with a large enough effect in the signal ratio in the repeat runs, not every such curve was filed as active; the % refers to the signal ratio). An outline of the steps: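 HepG2 ARE-bla reporter line, 2,000 cells/well; 5 h preincubation 37 C/5% CO2; compound (DMSO) 16 h 37 C; B/G FRET substrate 2 h RT; fluorescence intensity.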
Test [7] can be described thus: qHTS assay for small molecule activators of the heat shock response signaling pathway - cell viability counter screen (AID 743209). Also: nearly all actives have a fitted effect of over 50% in size. An outline of the steps:
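Viability of HSE-bla HeLa cells is measured with CellTiter-Glo in the wells already used for the reporter read. Compound exposure lasts 5 h at 37 C, and luminescence is read after 30 min at room temperature.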

The nature of test [8]: qHTS assay for small molecule activators of the heat shock response signaling pathway (AID 743210; active = well fitted activation curve with a large enough effect in the signal ratio in the repeat runs, with a control signal flat, not every such curve was filed as active; the % refers to the signal ratio;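 also: HeLa cells with beta-lactamase reporter driven by heat shock elements; series mostly up to about 63 µM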). An outline of the steps:
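Beta-lactamase reporter read-out: FRET substrate fluorescence after 2.5 h at RT, following 5 h compound treatment at 37 C of HeLa cells carrying HSE-driven bla reporter; quantitative HTS format.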

Test [9] is described as follows: qHTS assay to identify small molecule agonists of the peroxisome proliferator-activated receptor delta (PPARd) signaling pathway - cell viability counter screen (AID 743211). Also: nearly all actives have a fitted effect of over 55% in size. The method in brief:
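Multiplexed format: after the 2 h room-temperature LiveBLAzer B/G FRET step, CellTiter-Glo was added to the same wells. Luminescence after 30 min gave cell viability; compound exposure was 17 h at 37C.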

Test [10] concerns the target Peroxisome proliferator-activated receptor delta (Homo sapiens) (UniProt Q03181). Kind of test: qHTS assay to identify small molecule agonists of the peroxisome proliferator-activated receptor delta (PPARd) signaling pathway (AID 743212; calls by dose curve). The method in brief: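 Read-out: beta-lactamase FRET fluorescence after 2 h room-temperature incubation with LiveBLAzer B/G substrate. Cells were HEK293H carrying a UAS-bla reporter for PPARd, treated at 37 C with DMSO-dissolved compounds.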

A short description of test [11]: qHTS assay to identify small molecule antagonists of the peroxisome proliferator-activated receptor delta (PPARd) signaling pathway - cell viability counter screen (AID 743213). Also: nearly all actives have a fitted effect of over 50% in size. An outline of the steps: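 Same-well viability: cells pre-incubated 5 h, dosed with compound plus 300 nM L165041, kept 17 h at 37 C, FRET substrate 2 h RT, then CellTiter-Glo 30 min RT and luminescence.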

Test [12] has as its target Peroxisome proliferator-activated receptor delta (Homo sapiens) (UniProt Q03181). Kind of test: qHTS assay to identify small molecule antagonists of the peroxisome proliferator-activated receptor delta (PPARd) signaling pathway (AID 743215; active = well fitted inhibition curve with a large enough effect in the signal ratio in the repeat runs, not every such curve was filed as active; the % refers to the signal ratio;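 also: cells stimulated with agonist L165041 at 300 nM final during compound exposure; series mostly up to about 62 µM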). The method in brief: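 Plated HEK293H PPARd-bla cells rested 5 h at 37 C and 5% CO2. Compound, then agonist L165041 at 300 nM final, was added; 17 h at 37 C followed. Substrate loading, 2 h room temperature, fluorescence measured.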

Test [13] can be described thus: qHTS assay to identify small molecule antagonists of the farnesoid-X-receptor (FXR) signaling pathway - cell viability counter screen (AID 743221; active = well fitted cell-killing curve with a large enough effect in the repeat runs, not every such curve was filed as active; also: nearly all actives have a fitted effect of over 50% in size). The method in brief:
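CellTiter-Glo, 30 min RT, luminescence; same wells as the LiveBLAzer FRET read. Cells: FXR-UAS-bla HEK 293T. Treatment: compound with chenodeoxycholic acid 50 uM final, 16 h at 37 C.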

The target of test [14] is Vitamin D3 receptor (Homo sapiens) (UniProt P11473). Kind of test: qHTS assay to identify small molecule agonists of the vitamin D receptor (VDR) signaling pathway (AID 743222; calls by dose curve). The method in brief: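 Fluorescence from cleaved LiveBLAzer B/G FRET substrate served as readout. VDR-bla cells had been treated 16 h at 37C with test compounds in DMSO, following a 4 h settling period, and substrate was loaded for 2 h at RT.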
Chain of Vitamin D3 receptor (Homo sapiens) (P11473 whole entry, looked up): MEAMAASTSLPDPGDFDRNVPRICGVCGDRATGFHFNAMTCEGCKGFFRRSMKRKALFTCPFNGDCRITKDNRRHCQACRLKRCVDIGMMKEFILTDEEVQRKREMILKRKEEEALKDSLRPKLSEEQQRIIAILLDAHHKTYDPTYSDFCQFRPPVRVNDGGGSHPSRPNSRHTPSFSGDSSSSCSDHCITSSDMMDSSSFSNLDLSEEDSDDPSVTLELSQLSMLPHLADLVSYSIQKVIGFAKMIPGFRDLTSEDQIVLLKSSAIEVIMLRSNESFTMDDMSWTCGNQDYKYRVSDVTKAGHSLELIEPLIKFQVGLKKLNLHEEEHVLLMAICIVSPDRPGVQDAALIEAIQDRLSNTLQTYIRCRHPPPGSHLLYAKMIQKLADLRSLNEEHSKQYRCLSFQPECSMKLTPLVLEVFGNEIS

Test [15] is described as follows: qHTS assay to identify small molecule agonists of the vitamin D receptor (VDR) signaling pathway - cell viability counter screen (AID 743224). Also: series mostly up to about 63 µM; nearly all actives have a fitted effect of over 50% in size. An outline of the steps:
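Compounds were pin-transferred onto VDR-bla cells plated 4 h earlier; following 16 h incubation at 37C, cell viability was quantified by CellTiter-Glo luminescence after 30 min at room temperature.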

The nature of test [16]: qHTS assay for small molecule agonists of the antioxidant response element (ARE) signaling pathway - cell viability counter screen (AID 743203; calls by dose curve; also: nearly all actives have a fitted effect of over 55% in size). The method in brief: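 Viability counter screen: stably transfected ARE-bla HepG2 line, 16 hrs compound exposure at 37C/5% CO2, ATP-based CellTiter-Glo luminescence measured in the reporter wells.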
In test [17] the target is Bile acid receptor (Homo sapiens) (UniProt Q96RI1). Kind of test: qHTS assay to identify small molecule antagonists of the farnesoid-X-receptor (FXR) signaling pathway (AID 743217; active = well fitted inhibition curve with a large enough effect in the signal ratio in the repeat runs, not every such curve was filed as active; the % refers to the signal ratio). The method in brief:
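Screen of the Tox21 10K library in quantitative HTS format using FXR-UAS-bla HEK 293T reporter cells. Agonist chenodeoxycholic acid, 50 uM final, added with compounds; 16 h incubation at 37 °C; beta-lactamase FRET fluorescence measured.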

Test [18] can be described thus: qHTS assay to identify small molecule agonists of the farnesoid-X-receptor (FXR) signaling pathway - cell viability counter screen (AID 743218). Also: nearly all actives have a fitted effect of over 45% in size. The method in brief:
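Viability of FXR-bla HEK 293T cells is measured by ATP-based CellTiter-Glo luminescence following 16 h compound treatment at 37 C and a prior 2 h room-temperature beta-lactamase substrate step.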

Test [19] has as its target Vitamin D3 receptor (Homo sapiens) (UniProt P11473). Kind of test: qHTS assay to identify small molecule antagonists of the vitamin D receptor (VDR) signaling pathway (AID 743223; active = well fitted inhibition curve with a large enough effect in the signal ratio in the repeat runs, not every such curve was filed as active; the % refers to the signal ratio). The method in brief:
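After VDR-bla cells are plated and left 4 h at 37C, DMSO-dissolved compounds and 3 nM (final) calcitriol agonist are added. Incubation continues 16 h at 37C; FRET beta-lactamase substrate then develops 2 h at room temperature.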

Chain of Peroxisome proliferator-activated receptor gamma (Homo sapiens) (P37231 whole entry, looked up): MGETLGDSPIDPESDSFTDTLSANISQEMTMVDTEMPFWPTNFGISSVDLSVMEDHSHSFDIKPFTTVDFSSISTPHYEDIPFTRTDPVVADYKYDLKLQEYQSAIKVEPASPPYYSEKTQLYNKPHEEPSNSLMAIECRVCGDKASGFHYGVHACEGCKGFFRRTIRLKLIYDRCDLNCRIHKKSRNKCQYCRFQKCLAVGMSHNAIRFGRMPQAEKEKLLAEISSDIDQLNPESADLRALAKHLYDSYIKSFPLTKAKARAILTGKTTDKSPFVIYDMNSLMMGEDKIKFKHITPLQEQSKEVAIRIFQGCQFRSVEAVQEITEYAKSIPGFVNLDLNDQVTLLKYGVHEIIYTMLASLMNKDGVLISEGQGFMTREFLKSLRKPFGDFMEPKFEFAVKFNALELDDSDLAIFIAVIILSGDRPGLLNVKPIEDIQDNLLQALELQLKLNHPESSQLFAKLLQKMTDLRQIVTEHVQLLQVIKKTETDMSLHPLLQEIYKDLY
Chain of Aryl hydrocarbon receptor (Homo sapiens) (P35869 whole entry, looked up): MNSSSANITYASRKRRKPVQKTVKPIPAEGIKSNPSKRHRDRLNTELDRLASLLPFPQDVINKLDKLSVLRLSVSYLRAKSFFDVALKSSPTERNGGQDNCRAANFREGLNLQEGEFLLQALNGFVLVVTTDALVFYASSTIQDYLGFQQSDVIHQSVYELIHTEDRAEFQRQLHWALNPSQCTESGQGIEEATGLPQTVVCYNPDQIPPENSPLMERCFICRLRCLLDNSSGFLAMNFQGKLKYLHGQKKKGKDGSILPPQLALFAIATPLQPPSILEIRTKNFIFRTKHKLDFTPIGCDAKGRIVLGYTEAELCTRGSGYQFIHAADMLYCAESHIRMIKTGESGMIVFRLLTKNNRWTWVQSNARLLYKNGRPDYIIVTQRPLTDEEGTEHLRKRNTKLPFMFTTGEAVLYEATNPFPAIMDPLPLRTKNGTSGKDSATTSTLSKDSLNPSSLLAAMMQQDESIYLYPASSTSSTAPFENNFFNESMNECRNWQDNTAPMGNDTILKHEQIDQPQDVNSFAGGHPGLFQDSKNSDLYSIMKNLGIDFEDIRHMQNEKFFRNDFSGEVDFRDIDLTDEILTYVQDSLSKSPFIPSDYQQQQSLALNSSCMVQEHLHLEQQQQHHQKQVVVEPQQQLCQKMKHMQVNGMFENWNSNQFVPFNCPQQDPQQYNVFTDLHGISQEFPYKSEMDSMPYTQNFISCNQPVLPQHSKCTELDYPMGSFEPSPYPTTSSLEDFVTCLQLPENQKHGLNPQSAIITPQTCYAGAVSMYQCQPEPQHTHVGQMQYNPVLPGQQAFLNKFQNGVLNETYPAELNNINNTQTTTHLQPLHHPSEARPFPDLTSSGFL
Chain of Peroxisome proliferator-activated receptor delta (Homo sapiens) (Q03181 whole entry, looked up): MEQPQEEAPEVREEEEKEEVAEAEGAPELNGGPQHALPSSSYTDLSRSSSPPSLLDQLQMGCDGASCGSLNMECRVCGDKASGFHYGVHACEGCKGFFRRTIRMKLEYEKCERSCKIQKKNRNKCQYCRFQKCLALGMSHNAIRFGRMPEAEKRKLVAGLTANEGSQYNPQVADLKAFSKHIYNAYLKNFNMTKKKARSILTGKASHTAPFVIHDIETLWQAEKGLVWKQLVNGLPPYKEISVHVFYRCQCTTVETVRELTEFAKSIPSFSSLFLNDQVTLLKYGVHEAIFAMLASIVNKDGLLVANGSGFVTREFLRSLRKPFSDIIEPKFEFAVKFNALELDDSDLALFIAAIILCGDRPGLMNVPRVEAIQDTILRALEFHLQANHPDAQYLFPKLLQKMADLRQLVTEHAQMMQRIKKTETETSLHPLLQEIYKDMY
Chain of Bile acid receptor (Homo sapiens) (Q96RI1 whole entry, looked up): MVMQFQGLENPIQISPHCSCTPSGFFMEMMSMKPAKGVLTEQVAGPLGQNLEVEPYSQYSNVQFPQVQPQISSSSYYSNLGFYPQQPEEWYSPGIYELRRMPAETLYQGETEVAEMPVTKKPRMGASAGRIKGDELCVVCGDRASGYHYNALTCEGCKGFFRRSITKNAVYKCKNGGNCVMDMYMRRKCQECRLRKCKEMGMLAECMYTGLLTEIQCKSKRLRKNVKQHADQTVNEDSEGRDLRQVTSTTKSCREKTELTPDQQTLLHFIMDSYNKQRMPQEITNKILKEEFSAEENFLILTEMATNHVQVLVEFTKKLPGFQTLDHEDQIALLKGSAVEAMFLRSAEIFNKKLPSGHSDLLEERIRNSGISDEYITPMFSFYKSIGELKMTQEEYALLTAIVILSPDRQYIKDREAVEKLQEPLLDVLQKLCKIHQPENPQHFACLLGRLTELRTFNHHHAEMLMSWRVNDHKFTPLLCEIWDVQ

`CCCOC(=O)CC`: the Potency entry in test [1], in [2], in test [3], in [4] and in [6] was “inactive” throughout. The call in [5], in test [7], in test [8], in test [9], in test [10] and in test [11] was inactive. For the same compound, the call in test [12], in [13], in test [14] and in test [15] was inactive.
As to `CN(C)CCCN(C)CCCN(C)C`, the Potency entry in [1], in test [2], in test [3], in test [4] and in test [6] was “inactive” in each case. Further, the compound was classed as inactive in test [5], in [16], in test [7], in test [8], in test [9] and in test [11]. Besides, the outcome in [12], in test [17], in test [18], in test [13] and in test [15] was inactive.
`CN(C)C(=O)Oc1ccc[n+](C)c1`: the Potency entry in [1], in test [2], in test [3], in [4] and in [6] was “inactive” throughout. For the same compound, the compound was classed as inactive in test [5], in test [16], in test [7], in test [8], in [9] and in test [10]. Further, the call in [18], in test [13] and in [15] was inactive.
As for `CC[N+](C)(CC)CCOC(=O)C1c2ccccc2Oc2ccccc21`, the Potency result in test [1], in [2], in test [3], in test [4] and in [6] was “inactive” each time. Besides, the call in test [5], in test [16], in [7], in [9], in test [10] and in [11] was inactive. Further, the result in [12], in [13], in test [14], in test [19] and in test [15] was inactive.
For `CC(C)(C)C(=O)Oc1ccc(S(=O)(=O)Nc2ccccc2C(=O)NCC(=O)O)cc1`, the Potency in [1] is 11.9 µM (active). Moreover, the Potency result in test [2], in [3], in test [4] and in test [6] was “inactive” throughout. In addition, the compound was classed as inactive in test [5], in test [16], in test [7], in test [9], in [10] and in test [11]. Besides, the compound was called inactive in test [12], in test [17], in test [13], in test [14], in [19] and in [15].
For `CC(=O)C1CCCCC1=O` (stereo not drawn), the Potency entry in [1], in test [2], in test [3], in [4] and in [6] was “inactive” each time. Besides, the compound was classed as inactive in [5], in test [16], in [7], in test [8], in test [9] and in test [10]. For the same compound, the outcome in [11], in test [12], in [17], in test [18], in test [13] and in test [14] was inactive. The compound was classed as inactive in [19].
`C=COC(=O)C(C)(CC)CCC(C)C` (stereo not drawn): the Potency entry in test [1], in test [2], in test [3] and in test [4] was “inactive” each time. In addition, the compound was called inactive in [5], in [16], in test [7], in test [8], in test [9] and in [10]. Besides, the call in test [11], in test [12], in test [17], in [18] and in test [15] was inactive.
For the compound `C=C[Si](OC(C)=O)(OC(C)=O)OC(C)=O`, the Potency entry in test [1], in [2], in [3], in test [4] and in test [6] was “inactive” throughout. For the same compound, the call in [5], in test [16], in [7], in test [9], in test [10] and in test [18] was inactive. Moreover, the outcome in test [13] was inactive.

The values are drawn from PubChem BioAssay (Tox21).
